PubChem BioAssay (NCI)
This is part of a sample that, as a whole, favours compounds with a hit. Of some 79,000 tested, about 15% had one in any assay. The source made the active and inactive calls. Rule as the data show it: active = growth inhibition above about 70%; inactive = the rest.

Legend:
[1] = NCI Yeast Anticancer Drug Screen. Data for the wt2 strain (AID 169);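 also: 0% = growth of vehicle-treated yeast cultures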; conditions: S. cerevisiae wt2 strain growth inhibition, hits give high values
Method in brief: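 Steps: yeast strain treated with compound; growth recorded; inhibition calculated relative to cultures given vehicle alone.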

[2] = NCI Yeast Anticancer Drug Screen. Data for the sgs1 strain (AID 173);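 also: 0% = growth of vehicle-only control cultures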; conditions: S. cerevisiae sgs1 mutant, hits give high values
Method in brief: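 Inhibition of yeast growth served as the measure. The mutant strain was treated with each compound, and growth was normalised to cultures receiving vehicle alone.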

[3] = NCI Yeast Anticancer Drug Screen. Data for the mlh1 rad18 strain (AID 175); conditions: S. cerevisiae mlh1 rad18 strain growth inhibition, hits give high values
Method in brief: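 Compound-treated yeast growth, normalised to vehicle controls. Strain bears defined DNA repair mutations.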

[4] = NCI Yeast Anticancer Drug Screen. Data for the rad18 strain (AID 177); conditions: S. cerevisiae rad18 mutant growth inhibition, hits give high values
Method in brief: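 Inhibition values reflect reduced yeast growth compared with vehicle-treated controls, using a strain engineered with a DNA damage repair defect.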

[5] = NCI Yeast Anticancer Drug Screen. Data for the rad52 strain (AID 147);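 also: 0% = growth of vehicle-treated control cultures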; conditions: S. cerevisiae rad52 mutant growth inhibition, hits give high values
Method in brief: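 Genetically altered yeast (DNA damage repair defect) treated with compound; inhibition calculated relative to vehicle.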

[6] = NCI Yeast Anticancer Drug Screen. Data for the wt1 strain (AID 149);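 also: 0% = growth of vehicle-treated wt1 cultures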; conditions: S. cerevisiae wt1 strain (SPY 50644) growth inhibition, hits give high values
Method in brief: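 Using yeast strain wt1, compound-induced growth inhibition was determined against vehicle-treated cultures.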

[7] = NCI Yeast Anticancer Drug Screen. Data for the rad50EPP+ strain (AID 151);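 also: 0% = growth of vehicle-treated control cultures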; conditions: S. cerevisiae rad50 mutant strain, hits give high values
Method in brief: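 Strain rad50EPP+; compound exposure; % growth inhibition vs vehicle.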

[8] = NCI Yeast Anticancer Drug Screen. Data for the mgt1 strain (AID 153); conditions: S. cerevisiae mgt1 mutant growth inhibition, hits give high values
Method in brief: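 Read-out: yeast growth inhibition vs vehicle control. Strain mgt1, drawn from a panel altered in DNA damage repair or cell cycle control.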

[9] = NCI Yeast Anticancer Drug Screen. Data for the rad50 strain (AID 155);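 also: 0% = growth of vehicle-only cultures of the same strain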; conditions: S. cerevisiae rad50 strain growth inhibition, hits give high values
Method in brief: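 Relative growth inhibition (compound vs vehicle) was measured in yeast with a defined repair-gene alteration.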

[10] = NCI Yeast Anticancer Drug Screen. Data for the mec2-1 strain (AID 157); conditions: S. cerevisiae mec2-1 strain, hits give high values
Method in brief: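 Cells of the genetically defined mec2-1 yeast strain are incubated with test compound. Inhibition of growth is calculated against vehicle-treated controls.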

[11] = NCI Yeast Anticancer Drug Screen. Data for the rad14 strain (AID 159);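 also: 0% = growth of vehicle-treated control cultures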; conditions: S. cerevisiae rad14 strain growth inhibition, hits give high values
Method in brief: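 Screen for anticancer potential: a yeast strain altered in DNA damage repair is grown with compound, and reduced growth is quantified against vehicle controls.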

[12] = NCI Yeast Anticancer Drug Screen. Data for the sgs1 mgt1 strain (AID 161);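 also: 0% = growth of cultures given vehicle only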; conditions: S. cerevisiae sgs1 mgt1 strain, hits give high values
Method in brief: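 Mutant yeast exposed to compound; growth scored against vehicle-only wells.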

[13] = NCI Yeast Anticancer Drug Screen. Data for the CLN2oe strain (AID 163);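 also: 0% = growth of vehicle-only control cultures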; conditions: S. cerevisiae CLN2oe strain, hits give high values
Method in brief: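 Strain altered in cell-cycle control, incubated with compound; growth compared to solvent-treated controls.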

[14] = NCI Yeast Anticancer Drug Screen. Data for the cln2 rad14 strain (AID 165);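 also: 0% = growth equal to vehicle treated cultures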; conditions: S. cerevisiae cln2 rad14 strain, hits give high values
Method in brief: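 The screen exposed genetically defined yeast (cln2 rad14) to test compounds and scored growth inhibition relative to vehicle-treated controls.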

[15] = NCI Yeast Anticancer Drug Screen. Data for the bub3 strain (AID 167); conditions: S. cerevisiae bub3 mutant strain, hits give high values
Method in brief: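 Screening used yeast with an engineered genetic alteration affecting cell cycle control. Compound-exposed cultures were compared with vehicle cultures, and reduced growth was taken as inhibition.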

[16] = at 5.0 µM (retest, dose inferred, filed as 0.5)
[17] = at 50.0 µM (retest, dose inferred, filed as 5.0)

Measured: growth inhibition

CN(C)c1nc(=Nc2cccc(Cl)c2)ss1
active: [1]; at 11.0 µM 90% | [1]; at 33.0 µM 99% | [1]; at 100.0 µM 99% | [2]; at 11.0 µM 95% | [2]; at 33.0 µM 99% | [2]; at 100.0 µM 99% | [3]; [16] 89% | [3]; [17] 99% | [3]; at 50.0 µM 99.5% | [4]; at 11.0 µM 97% | [4]; at 33.0 µM 99% | [4]; at 100.0 µM 99%
inactive: [1]; at 1.2 µM 9% | [1]; at 3.7 µM 32% | [2]; at 1.2 µM 15% | [2]; at 3.7 µM 52% | [4]; at 1.2 µM 12% | [4]; at 3.7 µM 48%

O=C(/C=C/c1cc(Cl)cc(Cl)c1O)c1cccc(O)c1
active: [5]; at 11.0 µM 80% | [5]; at 33.0 µM 98% | [5]; at 100.0 µM 99% | [6]; at 33.0 µM 98% | [6]; at 100.0 µM 97% | [7]; at 3.7 µM 70% | [7]; at 11.0 µM 86% | [7]; at 33.0 µM 97% | [7]; at 100.0 µM 97% | [8]; at 11.0 µM 89% | [8]; at 33.0 µM 99% | [8]; at 100.0 µM 98% | [9]; at 33.0 µM 97% | [9]; [17] 97% | [9]; at 50.0 µM 94% | [9]; at 100.0 µM 97% | [10]; at 11.0 µM 85% | [10]; at 33.0 µM 99% | [10]; [17] 99% | [10]; at 50.0 µM 95.2% | [10]; at 100.0 µM 98% | [11]; at 11.0 µM 96% | [11]; at 33.0 µM 98% | [11]; at 100.0 µM 97% | [12]; [17] 95% | [12]; at 50.0 µM 94% | [13]; at 11.0 µM 74% | [13]; at 33.0 µM 98% | [13]; at 100.0 µM 98% | [14]; [17] 98% | [14]; at 50.0 µM 91.5% | [15]; at 33.0 µM 97% | [15]; [17] 97% | [15]; at 50.0 µM 93.2% | [15]; at 100.0 µM 97% | [1]; at 11.0 µM 89% | [1]; at 33.0 µM 98% | [1]; at 100.0 µM 98% | [2]; at 11.0 µM 78% | [2]; at 33.0 µM 98% | [2]; at 100.0 µM 98% | [3]; [17] 97% | [3]; at 50.0 µM 92.7% | [4]; at 33.0 µM 98% | [4]; at 100.0 µM 98%
inactive: [5]; at 1.2 µM 37% | [5]; at 3.7 µM 36% | [6]; at 1.2 µM 4% | [6]; at 3.7 µM 6% | [6]; at 11.0 µM 50% | [7]; at 1.2 µM 66% | [8]; at 1.2 µM 14% | [8]; at 3.7 µM 25% | [9]; at 1.2 µM 1% | [9]; at 3.7 µM 16% | [9]; [16] 14% | [9]; at 11.0 µM 67% | [10]; at 1.2 µM -19% | [10]; at 3.7 µM 0% | [10]; [16] -9% | [11]; at 1.2 µM 31% | [11]; at 3.7 µM 48% | [12]; [16] 6% | [13]; at 1.2 µM 9% | [13]; at 3.7 µM 23% | [14]; [16] 29% | [15]; at 1.2 µM -12% | [15]; at 3.7 µM -11% | [15]; [16] 38% | [15]; at 11.0 µM 39% | [1]; at 1.2 µM 29% | [1]; at 3.7 µM 27% | [2]; at 1.2 µM 22% | [2]; at 3.7 µM 23% | [3]; [16] 46% | [4]; at 1.2 µM 14% | [4]; at 3.7 µM 13% | [4]; at 11.0 µM 56%

Cc1ccccc1N=Cc1cc(Cl)ccc1O
active: [5]; at 100.0 µM 96% | [6]; at 100.0 µM 75% | [7]; at 100.0 µM 85% | [8]; at 100.0 µM 89% | [9]; at 100.0 µM 98% | [11]; at 100.0 µM 98% | [15]; at 100.0 µM 90% | [1]; at 100.0 µM 73% | [2]; at 100.0 µM 92% | [4]; at 100.0 µM 92%
inactive: [5]; at 1.2 µM -11% | [5]; at 3.7 µM -3% | [5]; at 11.0 µM 4% | [5]; at 33.0 µM 21% | [6]; at 1.2 µM -4% | [6]; at 3.7 µM -5% | [6]; at 11.0 µM -7% | [6]; at 33.0 µM 7% | [7]; at 1.2 µM 3% | [7]; at 3.7 µM 18% | [7]; at 11.0 µM 35% | [7]; at 33.0 µM 58% | [8]; at 1.2 µM -1% | [8]; at 3.7 µM -4% | [8]; at 11.0 µM -2% | [8]; at 33.0 µM 14% | [9]; at 1.2 µM -5% | [9]; at 3.7 µM -1% | [9]; [16] -74% | [9]; at 11.0 µM 10% | [9]; at 33.0 µM 44% | [9]; [17] 66% | [9]; at 50.0 µM 51.3% | [10]; at 1.2 µM 1% | [10]; at 3.7 µM -1% | [10]; [16] -7% | [10]; at 11.0 µM 1% | [10]; at 33.0 µM 2% | [10]; [17] 16% | [10]; at 50.0 µM 35.7% | [10]; at 100.0 µM 53% | [11]; at 1.2 µM -2% | [11]; at 3.7 µM 1% | [11]; at 11.0 µM 11% | [11]; at 33.0 µM 44% | [12]; [16] -13% | [12]; [17] 44% | [12]; at 50.0 µM 26.5% | [13]; at 1.2 µM 2% | [13]; at 3.7 µM 3% | [13]; at 11.0 µM 8% | [13]; at 33.0 µM 12% | [13]; at 100.0 µM 60% | [14]; [16] -32% | [14]; [17] -16% | [14]; at 50.0 µM -13.1% | [15]; at 1.2 µM -6% | [15]; at 3.7 µM -4% | [15]; [16] -68% | [15]; at 11.0 µM -1% | [15]; at 33.0 µM 16% | [15]; [17] -4% | [15]; at 50.0 µM 42% | [1]; at 1.2 µM -1% | [1]; at 3.7 µM 0% | [1]; at 11.0 µM -1% | [1]; at 33.0 µM 2% | [2]; at 1.2 µM -2% | [2]; at 3.7 µM -3% | [2]; at 11.0 µM 4% | [2]; at 33.0 µM 20% | [3]; [16] -73% | [3]; [17] 18% | [3]; at 50.0 µM 67% | [4]; at 1.2 µM -6% | [4]; at 3.7 µM 2% | [4]; at 11.0 µM 9% | [4]; at 33.0 µM 23%
